Source: PubChem BioAssay (NCI)
About 83,000 compounds went through this panel and 20% of them were active in at least one assay; those are over-represented in the sample as a whole.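 Values shown are percent growth following 48 h exposure of cells in 96-well plates to a single concentration of compound; below 10 was considered active.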 A number with no mark means an inactive call. The source made the active and inactive calls.

How the values were obtained:
Assay in all cases: NCI-60 one-dose screen, 48 h (100 = growth as untreated, 0 = no growth, -100 = all killed)
Settings in all cases: 10 µM unless noted
HCT-15 colon = tested on: HCT-15 colon
HT29 colon = tested on: HT29 colon
SNB-75 CNS = tested on: SNB-75 CNS
SNB-19 CNS = tested on: SNB-19 CNS
U251 CNS = tested on: U251 CNS
SK-MEL-5 melanoma = tested on: SK-MEL-5 melanoma
UACC-62 melanoma = tested on: UACC-62 melanoma
LOX IMVI melanoma = tested on: LOX IMVI melanoma
SK-MEL-28 melanoma = tested on: SK-MEL-28 melanoma
SK-MEL-2 melanoma = tested on: SK-MEL-2 melanoma
EKVX NSCLC = tested on: EKVX NSCLC
SN12C renal = tested on: SN12C renal
UO-31 renal = tested on: UO-31 renal
TK-10 renal = tested on: TK-10 renal
ACHN renal = tested on: ACHN renal
CAKI-1 renal = tested on: CAKI-1 renal
A498 renal = tested on: A498 renal
MOLT-4 leukemia = tested on: MOLT-4 leukemia
CCRF-CEM leukemia = tested on: CCRF-CEM leukemia

Row | SMILES | growth (HCT-15 colon) | growth (HT29 colon) | growth (SNB-75 CNS) | growth (SNB-19 CNS) | growth (U251 CNS) | growth (SK-MEL-5 melanoma) | growth (UACC-62 melanoma) | growth (LOX IMVI melanoma) | growth (SK-MEL-28 melanoma) | growth (SK-MEL-2 melanoma) | growth (EKVX NSCLC) | growth (SN12C renal) | growth (UO-31 renal) | growth (TK-10 renal) | growth (ACHN renal) | growth (CAKI-1 renal) | growth (A498 renal) | growth (MOLT-4 leukemia) | growth (CCRF-CEM leukemia)
1 | CCOC(=O)c1sc2nc(-c3cccc(OC)c3)nc(N3CCOCC3)c2c1C | 96.4% | 89.9% | 95.3% | 89.1% | 86.9% | 85.5% | 75.6% | 94% | 101% | 93.2% | 87.7% | 87.5% | 79.7% | 98.1% | 103% | 79.8% | 101% | 93.1% | –
2 | O=C1c2cccc3cccc(c23)C(=O)N1CCCCCN1CCN(CCCCCOc2ccc(-c3nc4ccc(N5CCOCC5)cc4[nH]3)cc2)CC1 | 80.4% | 44.3% | 112% | 129% | 99.6% | 96.7% | 75% | 56.4% | 95.7% | 87.4% | 105% | 108% | 4.03% (active) | 106% | 111% | 59.4% | 117% | -54.4% (active) | -17.9% (active)
3 | COc1ccc(S(=O)(=O)N2CCN(C)CC2)cc1NC(=O)c1[nH]c(C)c2c1CCCCC2=O | 62.4% | 28.9% | 17.4% | 66.5% | 68% | 43.7% | 25.6% | 29.6% | 72% | 79.6% | 58.4% | 60.4% | 37% | 33.4% | 58.6% | 21.2% | 60.9% | 81.4% | 75.5%
4 | O=C(Cc1ccccc1Nc1c(Cl)cccc1Cl)NN1C(=O)/C(=C/c2ccc(Br)cc2)SC1=S | 104% | 109% | 86.4% | 105% | 102% | 98.6% | 101% | 97.5% | 105% | 99.9% | 98.5% | 100% | 90.9% | 107% | 104% | 100% | 107% | 107% | 107%
5 | Cn1cc(C(=O)c2nc(-c3c[nH]c4ccc(F)cc34)no2)c2cc(F)ccc21 | 68.6% | 101% | 79.8% | 101% | 100% | 92.8% | 81.7% | 95.2% | 103% | 98.1% | 89.8% | 95.1% | 69.5% | 113% | 96.1% | 82.5% | 112% | 95.2% | 91.7%
6 | COc1cccc(C2=NN3C(C2)c2cc(Br)cc(OC)c2OC32CCN(Cc3ccccc3)CC2)c1 (centres undefined) | 101% | 108% | 89.5% | 101% | 98.8% | 99.5% | 98.7% | 94.2% | 107% | 102% | 94.8% | 98.7% | 85.3% | 108% | 102% | 90.3% | 104% | 106% | 109%
7 | CCOC(=O)n1cc(-c2nonc2-c2cn(C)c3ncccc23)c2cc(F)ccc21 | 68.8% | 83.2% | 64.3% | 91.6% | 77.2% | 81.5% | 62.2% | 83.8% | 102% | 92.8% | 67.3% | 79.8% | 57.5% | 80.8% | 74.9% | 54.8% | 94.8% | 66.7% | 85%
8 | CCN(CC)S(=O)(=O)c1ccc(OC)c(NC(=O)c2[nH]c(C)c3c2CCCCC3=O)c1 | 18.9% | 14.5% | 9.16% (active) | 45.2% | 43.6% | -21.8% (active) | 16.2% | 9.93% (active) | 55.7% | 55.3% | 43.5% | 42% | 14.4% | 13.5% | 31.1% | 15.1% | 15.1% | 64.9% | 55.7%
9 | COc1ccc(-c2nc3cc(C(=O)Nc4cc(OC)c(OC)c(OC)c4)ccc3n2C2CCCCC2)cc1 | 80.2% | 102% | 82% | 98.1% | 96.6% | 77.8% | 80.2% | 95.5% | 97% | 95.6% | 91.8% | 91.7% | 78.7% | 111% | 93.2% | 97.4% | 113% | 83.1% | 94.3%
10 | CCn1c(Cc2ccccc2Nc2c(Cl)cccc2Cl)nnc1SCC(=O)NN1C(=O)/C(=C/c2cc(OC)c(O)c(OC)c2)SC1=S | 50.4% | 25.5% | 2.65% (active) | 41.9% | 31.5% | 26.1% | 33.2% | 26.8% | 45.7% | 30.7% | 60.2% | 54.8% | 59.6% | 70% | 58.9% | 37% | 20.6% | 23.1% | 19.1%
11 | CC1SC(c2ccc(N(C)C)cc2)N(NC(=O)C(O)(c2ccccc2)c2ccccc2)C1=O (centres undefined) | 83.8% | 93.8% | 96.6% | 110% | 91.4% | 98.8% | 79.9% | 87.7% | 111% | 104% | 93.5% | 110% | 47.7% | 89.4% | 94% | 91.2% | 101% | 72% | 65.1%
12 | CC(=O)c1nc2ccccc2n1CC(=O)c1cccc(Cl)c1 | 27.3% | 94% | 21% | 24.1% | 14.3% | -13.2% (active) | 31.5% | 36.9% | 67.7% | 61.9% | 17.1% | 31.9% | 28.3% | 34.3% | 51.3% | 5.79% (active) | 88.5% | 4.87% (active) | 5.08% (active)
13 | O=c1c2c3c(sc2nc(N/N=C/c2cn(-c4ccccc4)nc2-c2ccc(Cl)cc2)n1Cc1ccccc1)CCCC3 | 114% | 110% | 102% | 107% | 111% | 104% | 94.7% | 110% | 112% | 103% | 106% | 127% | 95.9% | 129% | 117% | 98.9% | 112% | 22% | 109%
14 | CCOC(=O)c1csc(NC(=O)COc2cccc(/C=C3\CSc4ccccc4C3=O)c2)n1 | 89% | -34.2% (active) | -33.7% (active) | 81.3% | -54.2% (active) | 54.5% | 64.4% | -93.9% (active) | 89.3% | -49.8% (active) | -36.2% (active) | 74.8% | -35.1% (active) | 68.6% | 45.5% | 2.32% (active) | 115% | -50.9% (active) | -61.3% (active)
15 | Cn1c(NCCc2ccc(O)c(O)c2)nc2c1c(=O)n(Cc1ccc(Br)cc1)c(=O)n2C | 42.7% | 96.8% | 74.6% | 79.8% | 82.8% | 57.6% | 82% | 87.9% | 82.6% | 89.8% | 79.9% | 72.7% | 30% | 68.8% | 32.9% | 74.7% | 106% | 29.3% | 23%
